16 compounds from PubChem BioAssay (EPA / NIEHS) can be followed below.

Each structure is given as a SMILES string. Inconclusive results are not listed. Activity calls are given as the source filed them. Rule for the calls: active = hit-call score of the fitted dose curve at least 0.9, where 1 is the maximum; inactive = score below 0.9.

What is called AC50 is the midpoint of the concentration-response curve, whichever way the signal moves.

Read-out in this assay: ABC Transporter (ABCB11), ABCB11 (gene 8647)
In words: CLD_ABCB11_24hr: CellzDirect (CLD) Gene Expression Assay for ABC Transporter (ABCB11) at 24 hours (AID 2283674). Here is the method: CLD_24hr is a cell-based, multiplexed-readout assay that uses hepatocyte, a human liver primary cell, with measurements taken at 24 hours after chemical dosing in a 96-well plate.CLD_ABCB11_24hr is one of 16 assay component(s) measured or calculated from the CLD_24hr assay. It is designed to make measurements of mRNA induction, a form of inducible reporter, as detected with chemiluminescence signals by Quantitative Nuclease Protection Assay (qNPA) technology.Data from the assay component CLD_ABCB11_24hr was analyzed at the endpoint, CLD_ABCB11_24hr, in the positive analysis fitting direction relative to DMSO as the negative control and baseline of activity. Using a type of inducible reporter, gain-of-signal activity can be used to understand changes in the reporter gene as they relate to the gene ABCB11. Furthermore, this assay endpoint can be referred to as a primary readout. To generalize the intended target to other relatable targets, this assay endpoint is annotated to the transporter intended target family, where subfamily is ABC transporter.
Human hepatocyte cultures were treated daily for two consecutive days with fresh dosing solutions containing appropriate concentrations of the 320 ToxCast chemicals (chemical identities were blinded to CellzDirect and other ToxCast collaborators), vehicle control (0.2% DMSO), and positive control inducers as summarized in Table 1. Due to the large number of treatment groups and chemicals examined, the ToxCast chemicals were divided into two groups (spanning two independent cultures of hepatocytes from separate donor preparations (Hu778: ToxCast plates 1 and 2; Hu776: ToxCast plates 3 and 4). Each preparation of human hepatocyte cultures was treated with respective vehicle control, medium only control, set of six positive controls/reference chemicals for the five hepatic receptor pathways, and a subset of eight of the ToxCast chemicals (indoxacarb, pyrithiobac-sodium, norflurazon, cyhalofop-butyl, methomyl, thiram, acetochlor, and propiconazole). These replicate data, coupled with internal replicates designed within the blinded ToxCast chemical library, provided additional data to evaluate interindividual differences between hepatocyte preparations and their potential impact on chemical profiles.Cell morphology and integrity were evaluated using phase-contrast microscopy as an indicator of hepatocyte cell health (Tyson & Green, 1987). Cultures for each treatment group (i.e., media, vehicle [0.2% DMSO], positive control inducers [multiple concentrations], and the ToxCast chemicals [multiple concentrations]) were observed and cell morphology was assessed relative to vehicle control cultures at each harvest time point (0, 6, 24, or 48 h). […] Images were evaluated at the conclusion of the study to assess changes in cell integrity and account for the effects of chemical exposure on uncharacteristic changes in concentration-dependent gene expression profiles. The results from these determinations of apparent cytotoxicity were annotated (yes/no) alongside the corresponding qNPA data for reference.At the conclusion of each treatment period, hepatocyte cultures (96-well) were washed with 1 volume of HBSS, lysed by addition of 25 ul ArrayPlate lysis buffer (HTG, Tucson, AZ), and 70 ul/well of Denaturation Oil, denatured by incubation at 95C for 10 min, and frozen at approximately -70C until analysis by nuclease protection assay (qNPA) (Roberts et al., 2007). For qNPA analysis, cell lysates were thawed at 50C for approximately 30 min, qNPA probes were added, and samples were incubated at 95C for 10 min to begin the detection process by denaturing the target RNA, dissociating the duplexes and secondary structure hybridization. At the conclusion of the hybridization period, S1 nuclease reagent was added to each sample to digest all nonprotected nucleotides at 50C for 60-90 min. […]
Take `COC(=O)c1ccccc1C(=O)OC`: the call was inactive.
On to `C#CCOS(=O)OC1CCCCC1Oc1ccc(C(C)(C)C)cc1` (stereo unspecified), for which the outcome was inactive.
The same measure, in the same setting: as for `Oc1ccccc1-c1ccccc1`, the entry is “inactive”.
The same measure, in the same setting: as for `COP(=S)(OC)Oc1nc(Cl)c(Cl)cc1Cl`, the entry is “inactive”.
Still for that read-out and setting: as for `CCCN(CCC)c1c([N+](=O)[O-])cc(S(N)(=O)=O)cc1[N+](=O)[O-]`, the entry is “inactive”.
With `CN(C)C(=S)SSC(=S)N(C)C`, the outcome was inactive.
Still for that read-out and setting: as for `CC(C)(C)c1ccc(CSc2cnn(C(C)(C)C)c(=O)c2Cl)cc1`, the entry is “inactive”; as for `COc1nc(C)nc(NC(=O)NS(=O)(=O)c2ccccc2CCC(F)(F)F)n1`, “inactive”.
Still for that read-out and setting: as for `O=C(O)c1nc(Cl)ccc1Cl`, the entry is “inactive”.
As to `COC(=O)N(OC)c1ccccc1COc1ccn(-c2ccc(Cl)cc2)n1`, the AC50 is 6.18 µM (active).
As for `COC(=O)C(C)Oc1ccc(Oc2ccc(Cl)cc2Cl)cc1` (stereo unspecified), the result was inactive.
The same measure, in the same setting: as for `CCCCOC(=O)c1ccccc1C(=O)OCCCC`, the entry is “inactive”; as for `CCCCC(CC)COC(=O)c1ccccc1C(=O)OCC(CC)CCCC` (stereo unspecified), “inactive”.
In the case of `COc1nc(C)nc(NC(=O)NS(=O)(=O)c2ccccc2Cl)n1`, the result was inactive.
Regarding `CCc1nn(C)c(C(=O)NCc2ccc(C(C)(C)C)cc2)c1Cl`, the AC50 is 34.8 µM (active).
Regarding `C=CC1(C)OC(=O)N(c2cc(Cl)cc(Cl)c2)C1=O` (stereo unspecified), the call was inactive.
